# Reference: PubChem BioAssay (Tox21)
# A number with no mark means an inactive call. Active and inactive are the calls of the source. Calls follow the shape of the dose curve; as a rule, active = well fitted curve in the direction sought with a large enough effect in the repeat runs; inconclusive = weak or mixed curves; inactive = flat fitted curve, though single readings scatter.
# Assay: qHTS assay to test for compound auto fluorescence at 590 nm (red) in HepG2 cell free culture (AID 720684)
# Conditions: cell-free medium autofluorescence, red 540/590 nm; series mostly up to 91.3 µM; fluorescence, % of Rose Bengal: at the top concentration
# Summary of the method: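 Rose Bengal sodium served as the reference for red signal. Test compounds were dispensed into serum-containing MEM (10% FBS) without cells, and plates were read at 540/590 nm.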
# % is scaled to controls: 0 for no effect and ±100 for the full control effect; potency is read from the fitted curve at half-maximal effect; tags tell the direction and shape of the fitted curve or compound fluorescence and quenching.
SMILES,"fluorescence, % of Rose Bengal",Potency
NCC(=O)CCC(=O)O,0.454% [at 46 µM],–
O=C1OC(=O)C2C3C=CC(C3)C12 (stereo not drawn),0.0024%,–
C=C(C)C(=O)OCCOCC,0.0069%,–
CC1(c2ccccc2)OC(C(=O)O)=CC1=O (stereo not drawn),0.002% [at 46 µM],–
C[N+](C)(C)CCOC(=O)CCC(=O)OCC[N+](C)(C)C,0.136% [at 46 µM],–
CCOC(=O)Cc1cccc2ccccc12,-0.021%,–
CC(=O)c1ccc2c(c1)N(CCCN(C)C)c1ccccc1S2,0.233% [at 18.6 µM],–
CN1CCN(C(c2ccccc2)c2ccccc2)CC1,-0.0854% [at 18.6 µM],–
Clc1ccc(Cn2c(CN3CCCC3)nc3ccccc32)cc1,-0.0239% [at 18.6 µM],–
CC1=CC=C(C(C)C)CC1,-0.0505%,–
C[C@H]1C[C@H]2[C@@H]3CCC4=CC(=O)C=C[C@]4(C)[C@@]3(Cl)[C@@H](O)C[C@]2(C)[C@@]1(O)C(=O)CO,0.0804% [at 46 µM],–
CCCCCCCCO[C@@H]1O[C@H](CO)[C@@H](O)[C@H](O)[C@H]1O,0.0063%,–
CC(C)(O)c1ccc(CNC(=O)c2cccnc2Oc2ccc(F)cc2)cc1,-0.066%,–
c1ccc(CNCCNCc2ccccc2)cc1,-0.0469% [at 46 µM],–
COC(C)OC,0.047%,–
CC(COCCO)OCCO (stereo not drawn),-0.153%,–
O=S(=O)(Oc1ccc(Cl)cc1)c1ccccc1,-0.198%,–
COS(=O)(=O)C(F)(F)F,-0.002% [at 95.7 µM],–
CCNc1cc(O)ccc1C,1.92%,–

SMILES,"fluorescence, % of Rose Bengal",Potency
Nc1cccc([N+](=O)[O-])c1,-0.218%,–
CC/C=C\CCOC(=O)CC,-0.0793%,–
O=C(c1ccc(F)cc1)C1CCN(CCn2c(=S)[nH]c3ccccc3c2=O)CC1,0.0106% [at 46 µM],–
CCN(CC)c1ccc2c(-c3ccccc3C(=O)O)c3ccc(=[N+](CC)CC)cc-3oc2c1,–,1.12 µM [fluorescent] (active)
CC(C)CC(=O)C1C(=O)c2ccccc2C1=O,0.0424%,–
ClCCOCCOCCCl,0.0708%,–
CCCCc1ncc(/C=C(\Cc2cccs2)C(=O)O)n1Cc1ccc(C(=O)O)cc1,-0.231% [at 46 µM],–
CN(C)C(=O)NC1(c2ccccc2)CCN(CC[C@@]2(c3ccc(F)c(F)c3)CN(C(=O)c3ccccc3)CCO2)CC1,-0.0661%,–
CC(=O)NO,-0.202% [at 46 µM],–
COc1cc2nc(N3CCN(C(=O)C4COc5ccccc5O4)CC3)nc(N)c2cc1OC (stereo not drawn),-0.143% [at 46 µM],–
CC1=CCCC(C)(C)C12CCC(C)O2 (stereo not drawn),-0.305%,–
Nc1ccccc1S(=O)(=O)c1ccccc1,0.25%,–
COc1ccc(C(=O)c2ccc(OC)cc2O)c(O)c1,0.18%,–
C#CCN(C)CCCOc1ccc(Cl)cc1Cl,0.0679% [at 46 µM],–
C=CC1CC2C=CC1C2 (stereo not drawn),0.0975%,–
CC(=O)c1ccc2c(c1)N(CCCN1CCC(CCO)CC1)c1ccccc1S2,0.583% [at 18.6 µM],–
COC(=O)c1ccc(I)cc1S(=O)(=O)NC(=O)Nc1nc(C)nc(OC)n1,0.0449%,–
C=C1[C@H]2CC[C@@H]3[C@H]2C(C)(C)CCC[C@]13C,-0.178%,–
COC(=O)C1=C(C)NC(COC(N)=O)=C(C(=O)OC(C)C)C1c1cccc(Cl)c1Cl (stereo not drawn),0.023% [at 46 µM],–
